# Measurements taken from PubChem BioAssay.
# “And” between values parts separate entries of the source, which are not always exact repeats. Equal entries are not always repeated. The source made the active and inactive calls. Unless noted, the rule behind the calls is not given here.
# Experiments:
# [1] = system: Wnt5a (protein binding on small-molecule microarray); assay: small molecules binding Wnt5a protein – biophysical, small-molecule microarray, 635/667 nm fluorescence, primary screen (AID 1142); details: 635 nm fluorescence, higher = more signal;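 note: fluorescence read at 667 nm with signal to noise per printed feature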
# [2] = ATP-based viability of Huh7 replicon cells – cell-based, CellTiter-Glo luminescence, basal, 48 h, cytotoxicity control for HCV replication inhibitor project, primary screen (AID 1143); details: higher = more signal, called active from +8 up or from −8 down;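 note: Huh7 hepatoma cells carrying a hepatitis C replication reporter with no stimulus; test concentration not given here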
# [3] = Pseudomonas biofilm growth suppression – PAO1 strain, BacTiter-Glo luminescence, LB-PBS, primary screen (AID 1144); details: P. aeruginosa PAO1 biofilm, 12 h, higher = more signal
# [4] = basal CRE-LacZ reporter activity in PC12 – cell-based, unstimulated, primary screen (AID 1145); details: no forskolin, luminescence, 4.5 h, higher = more signal, called active from +8 up or from −8 down
# [5] = forskolin-driven CRE-LacZ activity in PC12 – cell-based, CRE-LacZ reporter, forskolin-stimulated, primary screen (AID 1146); details: luminescence, 4.5 h, higher = more signal, called active from +8 up or from −8 down;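 note: PC12 cells with 6xCRE LacZ reporter stimulated by forskolin 10 µM; beta-galactosidase reporter signal reflecting CREB driven transcription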
# [6] = biological target: Streptavidin (Streptomyces avidinii) (UniProt P22629); assay: compounds binding control protein streptavidin – biophysical, small-molecule microarray, 635/667 nm fluorescence, artefact control for SMM compound annotation, primary screen (AID 1147); details: higher = more signal;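 note: signal reflects streptavidin binding to arrayed compounds as a control protein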
# [7] = probe aInhba binding on compound microarray – biochemical, small-molecule microarray, 635/667 nm fluorescence, primary screen (AID 1148); details: higher = more signal;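 note: score merges 667nm spot fluorescence with signal-to-noise for antibody binding to printed compounds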
# [8] = biological target: Torsin-1A (Homo sapiens) (UniProt O14656); assay: TOR1A wild-type binding on microarray – cell lysate, small-molecule microarray, lysate, 635/667 nm, primary screen (AID 1149); details: COS7 hTOR1A-WT lysate, 635 nm fluorescence, higher = more signal
# [9] = biological target: Torsin-1A (Homo sapiens) (UniProt O14656); assay: torsin A mutant lysate binding on microarrays – cell lysate, small-molecule microarray, COS7 lysate, 635/667 nm fluorescence, primary screen (AID 1150); details: COS7 hTOR1A mutant lysate, 635 nm fluorescence, higher = more signal;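 note: score pools 667 nm emission and signal to noise measuring lysate protein binding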
# [10] = system: Sonic hedgehog protein (Shh); assay: Sonic hedgehog microarray binding compounds – biochemical, small-molecule microarray, 635/667 nm fluorescence, primary screen (AID 1151); details: 635 nm fluorescence, higher = more signal;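 note: Shh protein binding to compounds spotted on small-molecule microarray slides; score combines spot fluorescence intensity with signal-to-noise across triplicate slides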
# [11] = optical density shifts of acrAB sulA E. coli – strain DRC41, OD650, 48 h, E. coli filamentation inducer project, primary screen (AID 1152); details: higher = more signal, called active from +8 up or from −8 down;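 note: E. coli MC1000 strain DRC41 lacking acrAB efflux pump and sulA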
# [12] = probe aLefty1 binding on compound microarray – biochemical, small-molecule microarray, 635/667 nm fluorescence, primary screen (AID 1153); details: higher = more signal;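 note: score merges spot fluorescence with signal-to-noise ratio from the scanned slide images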
# [13] = plasmodial surface anion channel blockers, osmotic lysis – cell-based, P. falciparum Indochina, OD700, 1 h, primary screen (AID 1154); details: P. falciparum Indochina infected RBC osmotic lysis, higher = more signal, called active from +8 up or from −8 down
# [14] = plasmodial surface anion channel blockers, osmotic lysis – cell-based, P. falciparum Indochina, OD700, 2 h, primary screen (AID 1155);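 note: lysis reports solute entry through the parasite surface anion channel PSAC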; details: P. falciparum Indochina infected erythrocytes, higher = more signal, called active from +8 up or from −8 down
# [15] = changes in parasitized red cell lysis, either direction – P. falciparum Indochina, OD700, 3 h, PSAC antagonist project, primary screen (AID 1156); details: P. falciparum-infected erythrocytes, osmotic lysis, higher = more signal, called active from +8 up or from −8 down
# [16] = plasmodial surface anion channel blockers, osmotic lysis – cell-based, P. falciparum Indochina, OD700, 18 h, primary screen (AID 1157); details: P. falciparum Indochina infected erythrocytes, osmotic lysis OD700, 18 h; higher = more signal, called active from +8 up or from −8 down
# [17] = S6 kinase pathway phospho-S6 level changes – cell-based, A549, cytoblot, luminescence, serum-stimulated, primary screen (AID 1158); details: 5 h, higher = more signal;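 note: serum-stimulated A549 lung adenocarcinoma cells; signal is phosphorylated S6 detected by cytoblot immunostaining with HRP secondary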
# [18] = biological target: NADPH oxidase 2 (Homo sapiens) (UniProt P04839); assay: compounds shifting NOX2 Amplex Red fluorescence – cell-based, HEK293-NOX2, PMA-stimulated, NOX inhibitor project, primary screen (AID 1159); details: 45 min, higher = more signal, called active from +8 up or from −8 down; note: test concentration not given here
# [19] = biological target: NADPH oxidase 4 (Homo sapiens) (UniProt Q9NPH5); assay: compounds shifting NOX4 Amplex Red fluorescence – cell-based, HEK293-NOX4, tetracycline-induced, NOX inhibitor project, primary screen (AID 1160); details: HEK293-NOX4, Amplex Red H2O2 fluorescence, 45 min; higher = more signal, called active from +8 up or from −8 down
# [20] = biological target: NADPH oxidase 5 (Homo sapiens) (UniProt Q96PH1); assay: compounds shifting NOX5 Amplex Red fluorescence – cell-based, HEK293-NOX5, NOX inhibitor project, primary screen (AID 1161); details: HEK293-NOX5, ionomycin, 45 min, higher = more signal
# NADPH oxidase 5 (Homo sapiens), sequence (Q96PH1 whole entry, looked up): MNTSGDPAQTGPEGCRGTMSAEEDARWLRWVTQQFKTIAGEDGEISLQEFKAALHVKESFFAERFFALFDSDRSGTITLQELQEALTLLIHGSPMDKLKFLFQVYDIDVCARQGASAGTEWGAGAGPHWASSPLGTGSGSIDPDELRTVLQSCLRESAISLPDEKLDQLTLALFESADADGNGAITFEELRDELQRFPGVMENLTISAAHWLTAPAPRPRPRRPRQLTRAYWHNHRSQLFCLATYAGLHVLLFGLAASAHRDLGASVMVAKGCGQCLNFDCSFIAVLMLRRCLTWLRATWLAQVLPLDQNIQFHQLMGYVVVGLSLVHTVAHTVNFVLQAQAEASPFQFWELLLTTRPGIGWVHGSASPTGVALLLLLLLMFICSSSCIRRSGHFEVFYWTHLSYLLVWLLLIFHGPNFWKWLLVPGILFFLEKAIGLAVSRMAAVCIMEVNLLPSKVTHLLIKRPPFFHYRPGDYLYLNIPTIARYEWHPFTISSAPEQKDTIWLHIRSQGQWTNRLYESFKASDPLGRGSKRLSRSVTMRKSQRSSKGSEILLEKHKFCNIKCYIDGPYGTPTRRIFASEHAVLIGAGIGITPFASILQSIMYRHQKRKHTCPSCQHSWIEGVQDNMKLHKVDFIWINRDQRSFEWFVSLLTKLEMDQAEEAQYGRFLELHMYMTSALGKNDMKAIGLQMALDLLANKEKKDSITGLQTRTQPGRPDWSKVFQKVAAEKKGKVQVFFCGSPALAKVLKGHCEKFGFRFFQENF
# Streptavidin (Streptomyces avidinii), sequence (P22629 whole entry, looked up): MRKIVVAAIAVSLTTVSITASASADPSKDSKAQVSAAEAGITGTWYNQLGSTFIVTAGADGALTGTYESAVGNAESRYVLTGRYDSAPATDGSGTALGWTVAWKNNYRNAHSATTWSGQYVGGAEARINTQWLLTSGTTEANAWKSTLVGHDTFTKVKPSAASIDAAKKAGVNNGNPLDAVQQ
# NADPH oxidase 2 (Homo sapiens), sequence (P04839 whole entry, looked up): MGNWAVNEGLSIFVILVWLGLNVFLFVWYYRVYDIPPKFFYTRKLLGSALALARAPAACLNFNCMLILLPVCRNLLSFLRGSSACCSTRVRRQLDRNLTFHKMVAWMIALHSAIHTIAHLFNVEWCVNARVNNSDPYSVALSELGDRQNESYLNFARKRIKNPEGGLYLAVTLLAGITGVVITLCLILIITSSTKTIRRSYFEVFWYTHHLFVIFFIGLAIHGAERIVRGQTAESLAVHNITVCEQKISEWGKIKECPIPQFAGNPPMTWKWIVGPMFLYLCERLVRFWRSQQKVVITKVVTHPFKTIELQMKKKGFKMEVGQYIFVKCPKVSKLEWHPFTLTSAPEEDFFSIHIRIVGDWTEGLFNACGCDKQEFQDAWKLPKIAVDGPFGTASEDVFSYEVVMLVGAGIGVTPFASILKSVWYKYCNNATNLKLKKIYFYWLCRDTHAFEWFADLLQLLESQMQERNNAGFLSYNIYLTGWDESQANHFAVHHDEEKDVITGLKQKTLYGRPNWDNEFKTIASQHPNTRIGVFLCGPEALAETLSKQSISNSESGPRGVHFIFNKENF
# Torsin-1A (Homo sapiens), sequence (O14656 whole entry, looked up): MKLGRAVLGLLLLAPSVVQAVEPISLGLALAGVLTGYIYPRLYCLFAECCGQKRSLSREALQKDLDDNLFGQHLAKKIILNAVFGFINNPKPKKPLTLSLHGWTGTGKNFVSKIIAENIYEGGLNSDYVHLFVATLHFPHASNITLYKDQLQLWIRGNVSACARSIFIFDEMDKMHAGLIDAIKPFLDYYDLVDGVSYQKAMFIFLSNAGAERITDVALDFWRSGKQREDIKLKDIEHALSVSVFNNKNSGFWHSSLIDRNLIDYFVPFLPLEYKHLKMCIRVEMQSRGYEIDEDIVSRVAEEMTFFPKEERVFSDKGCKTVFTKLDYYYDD
# NADPH oxidase 4 (Homo sapiens), sequence (Q9NPH5 whole entry, looked up): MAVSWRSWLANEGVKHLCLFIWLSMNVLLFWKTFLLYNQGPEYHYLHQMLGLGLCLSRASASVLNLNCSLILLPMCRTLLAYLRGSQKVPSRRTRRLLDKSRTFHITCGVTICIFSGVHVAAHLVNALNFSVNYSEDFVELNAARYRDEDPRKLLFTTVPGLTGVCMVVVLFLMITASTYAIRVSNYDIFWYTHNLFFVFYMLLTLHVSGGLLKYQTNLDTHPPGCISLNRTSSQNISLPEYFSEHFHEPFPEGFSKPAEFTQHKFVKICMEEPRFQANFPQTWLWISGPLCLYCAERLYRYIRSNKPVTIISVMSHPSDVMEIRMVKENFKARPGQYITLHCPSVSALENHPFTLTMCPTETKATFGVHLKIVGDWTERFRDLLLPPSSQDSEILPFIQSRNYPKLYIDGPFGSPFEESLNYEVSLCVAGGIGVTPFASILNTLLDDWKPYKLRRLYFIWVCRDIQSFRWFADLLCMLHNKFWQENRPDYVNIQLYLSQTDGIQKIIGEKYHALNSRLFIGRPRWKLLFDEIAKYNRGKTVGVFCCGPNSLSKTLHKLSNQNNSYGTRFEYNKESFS
SMILES,composite z-score [1],z-score [2],z-score [3],z-score [4],z-score [5],composite z-score [6],composite z-score [7],composite z-score [8],composite z-score [9],composite z-score [10],z-score [11],composite z-score [12],z-score [13],z-score [14],z-score [15],z-score [16],z-score [17],z-score [18],z-score [19],z-score [20]
C=CCN(C(=O)C(c1cccs1)N(C(=O)/C=C\C(=O)O)C(C)(C)CO)C(C)(C)C (stereo not given),-0.291 and -0.768,-0.261 (inactive) and 0.272 (inactive),-1.52 (inactive) and -1.38 (inactive),-0.887 (inactive) and -0.761 (inactive),-0.706 (inactive) and -0.329 (inactive),-0.689 and -1.22,-0.0581 and -0.0791,-0.331 and -0.511,0.214 and 1.51,-0.645 and -0.105,2.48 (inactive) and 1.85 (inactive),-0.0647 and -0.103,-0.534 (inactive) and -0.537 (inactive),-1.13 (inactive) and -0.574 (inactive),-0.936 (inactive) and -0.092 (inactive),-1.37 (inactive) and -0.725 (inactive),1.6 and 0.974,-0.192 (inactive) and -0.0748 (inactive),-0.755 (inactive) and -0.588 (inactive),0.163 and 0.51
CC(C)OC(=O)C=C1C[C@@H](c2cccc(C(F)(F)F)c2)O[C@@H](c2cccc(C(F)(F)F)c2)O1,0.0895 and -0.51,-0.53 (inactive) and -2.72 (inactive),-0.539 (inactive) and 0.216 (inactive),-0.284 (inactive) and 0.379 (inactive),-0.126 (inactive) and 1.11 (inactive),0.0863 and 0.0717,-0.0313 and -0.2,0.704 and 2.6,1.17 and 0.366,-0.0088 and -0.758,-0.599 (inactive) and -0.778 (inactive),-0.0518 and -0.371,2.3 (inactive),0.707 (inactive) and 1.02 (inactive),0.192 (inactive) and -0.365 (inactive),0.613 (inactive) and 0.561 (inactive),0.156 and -0.463,-0.112 (inactive) and 0.194 (inactive),-1.2 (inactive) and -0.65 (inactive),-1.3 and -0.324
CON(C)C(=O)c1nnc2c3ccccc3n(S(=O)(=O)c3ccc(C)cc3)c2n1,0.26 and 0.335,0.24 (inactive) and 0.0218 (inactive),1.36 (inactive) and 0.0837 (inactive),1.37 (inactive) and 1.28 (inactive),-0.0387 (inactive) and -0.484 (inactive),1.31 and 1.67,0.0543 and -0.0018,0.201 and 1.19,0.492 and 1.11,0.642 and 1.22,-0.162 (inactive) and 0.162 (inactive),-0.262 and -0.368,1.21 (inactive) and 2.08 (inactive),0.0579 (inactive) and 0.454 (inactive),-0.212 (inactive) and 0.184 (inactive),-0.096 (inactive) and 0.149 (inactive),-0.375 and 0.313,0.442 (inactive) and -1.24 (inactive),0.882 (inactive) and 0.0607 (inactive),0.436 and 0.278
C=C[C@H](C)[C@@H](O)c1ccc(OCCO)cc1,-0.827 and -0.751,-1.64 (inactive) and 0.216 (inactive),0.0711 (inactive) and -0.987 (inactive),-0.883 (inactive) and 0.861 (inactive),-0.783 (inactive) and -0.722 (inactive),0.129 and -0.772,-0.37 and -0.208,-1.96 and -1.8,-2.09 and -1.25,0.134 and 0.524,-0.454 (inactive) and -0.0821 (inactive),-0.235 and -0.146,0.92 (inactive) and 1.14 (inactive),0.613 (inactive) and 0.0956 (inactive),-0.642 (inactive) and -0.202 (inactive),0.232 (inactive) and 0.252 (inactive),-0.248 and -0.5,0.149 (inactive) and -0.758 (inactive),0.101 (inactive) and -0.0609 (inactive),0.297 and 0.492
C=CCN(CCCCC)C(=O)C1N(c2c(Cl)cccc2CO)C(=O)C2C(C(=O)O)C3C=CC21O3 (stereo not given),-0.65 and -1.3,0.0928 (inactive) and -0.313 (inactive),-0.568 (inactive) and -0.00991 (inactive),0.467 (inactive) and 0.199 (inactive),0.209 (inactive) and -0.0386 (inactive),-1.41,-0.258 and -0.152,-1.44 and -3.52,-1.09 and -2.63,-0.333 and -1.79,-0.281 (inactive) and -0.118 (inactive),-0.313 and 0.0547,1.02 (inactive) and 0.766 (inactive),0.078 (inactive) and 0.573 (inactive),0.418 (inactive) and 0.0852 (inactive),0.188 (inactive) and -0.058 (inactive),0.0308 and 0.765,0.871 (inactive) and 0.757 (inactive),-1.02 (inactive) and -1.22 (inactive),-0.554 and -0.2
